Assay outcomes from PubChem.
Compounds with a hit are over-represented: about 3.4% of the library has one in this group of screens.
PP5 inh – PP5 phosphatase inhibitors, primary screen, biochemical, fluorescence. purified PP5c, OMFP substrate fluorescence. inhibition, % at 6.7 µM. hit rate 0.18% among 320,000. AID 1987, 2009;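 active means inhibition above the campaign's mean inhibition across all tested compounds plus 3 SD, cut at about 9.5% in these data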;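 further: 0% = DMSO only and 100% = 100 µM cantharidin control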
PP1 inh – PP1-alpha phosphatase inhibitors, primary screen, counter-screen for PP5 inhibitor project, biochemical, fluorescence, OMFP substrate, single point; Serine/threonine-protein phosphatase PP1-alpha catalytic subunit (Homo sapiens), P62136; purified PP1alpha; inhibition, % at 6.7 µM; hit rate 0.9% among 320,000;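 active means inhibition above the mean inhibition of all tested compounds plus 3 SD, computed separately for each screening campaign, cut at about 15% in these data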
PAFAH1B2 inh – PAFAH1B2 enzyme inhibitors, primary screen, biochemical, fluorescence polarization, human; recombinant PAFAH1B2, FP-rhodamine activity probe; inhibition, % at 3.39 µM; hit rate 1.2% among 340,000; AID 492953, 2010;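 active means inhibition above the mean of all tested compounds plus 3 SD, cut at about 24% in these data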;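 further: 0% = enzyme with DMSO and 100% = wells lacking PAFAH1B2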
PAFAH1B3 FP inh – PAFAH1B3 enzyme inhibitors, primary screen, biochemical, fluorescence polarization, human. hit rate 0.28% among 340,000. recombinant PAFAH1B3, FP-rhodamine probe. Platelet-activating factor acetylhydrolase IB subunit alpha1 (Homo sapiens), Q15102. inhibition, % at 3.39 µM. AID 492972, 2010;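 active means inhibition above the screen-wide average of all tested compounds plus 3 SD, cut at about 25% in these data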;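 further: 0% = enzyme with DMSO only and 100% = wells lacking PAFAH1B3 protein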
PAFAH2 FP inh – PAFAH2 enzyme inhibitors, primary screen, biochemical, fluorescence polarization, human | Platelet-activating factor acetylhydrolase 2, cytoplasmic (Homo sapiens), Q99487 | inhibition, % at 3.39 µM | hit rate 0.99% among 340,000 | AID 492956, 2010 | recombinant PAFAH2, FP-rhodamine activity probe;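 active means inhibition above the mean over all tested compounds plus 3 SD, cut at about 30% in these data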;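 further: inhibitors block probe labeling of enzyme so polarization drops; 0% = enzyme with DMSO and 100% = wells lacking PAFAH2 protein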
pPAFAH inh – pPAFAH enzyme inhibitors, primary screen, biochemical, fluorescence polarization, human; inhibition, % at 3.39 µM; hit rate 1.5% among 330,000; Platelet-activating factor acetylhydrolase (Homo sapiens), Q13093; recombinant pPAFAH, FP-rhodamine probe fluorescence polarization;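 active means inhibition above the mean inhibition across the screen plus 3 SD, cut at about 25% in these data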;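 further: inhibitors block binding of the rhodamine activity-based probe so polarization drops; 0% = enzyme with DMSO and 100% = wells lacking pPAFAH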
Target sequence (Q13093 whole entry, looked up): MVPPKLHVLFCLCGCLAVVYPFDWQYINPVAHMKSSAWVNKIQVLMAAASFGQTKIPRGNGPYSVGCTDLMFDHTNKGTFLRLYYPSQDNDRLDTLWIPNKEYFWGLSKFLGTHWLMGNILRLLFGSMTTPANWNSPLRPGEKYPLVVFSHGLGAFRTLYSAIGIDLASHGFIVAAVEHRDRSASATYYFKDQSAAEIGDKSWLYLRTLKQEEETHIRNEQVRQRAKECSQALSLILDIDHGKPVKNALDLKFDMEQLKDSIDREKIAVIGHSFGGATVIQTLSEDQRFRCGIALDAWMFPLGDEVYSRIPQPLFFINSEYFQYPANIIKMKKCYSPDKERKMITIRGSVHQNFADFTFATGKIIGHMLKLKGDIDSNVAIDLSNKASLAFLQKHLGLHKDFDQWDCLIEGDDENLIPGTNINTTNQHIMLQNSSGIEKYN
PAFAH1B3 conf FP – PAFAH1B3 enzyme inhibitors, confirmation, biochemical, fluorescence polarization, human | hit rate 30% among 390 | shares compounds with PAFAH1B3 FP inh | inhibition, % at 3.39 µM | recombinant PAFAH1B3, FP-Rh activity-based probe;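 active means average inhibition over triplicate runs above the hit cutoff set in the earlier primary screen, cut at about 25% in these data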;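 further: 0% = enzyme with DMSO and 100% = wells lacking PAFAH1B3 protein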
Active calls of the source: *; / = no result shown.

SMILES	PP5 inh	PP1 inh	PAFAH1B2 inh	PAFAH1B3 FP inh	PAFAH2 FP inh	pPAFAH inh	PAFAH1B3 conf FP
Cc1cc(C)c[n+](C2=C([O-])c3ccccc3C(=O)/C2=N\S(=O)(=O)c2cccs2)c1	0.3	-1.9	4.0	32.9*	8.7	9.5	22.8
Cc1nc2ccccc2nc1OCC(=O)N1CCN(c2ccccc2)CC1	3.9	1.7	-1.1	5.3	-1.9	-0.9	/
Cc1cc(N/N=C/c2c(O)ccc3ccccc23)nc(-c2ccccc2O)n1	5.0	-0.8	13.2	29.5*	20.1	21.3	14.9
Cc1ccc(-c2[nH]c3cc(C(N)=O)ccc3c(=O)c2O)cc1	0.7	1.6	11.2	29.3*	-19.8	23.9	23.1
Oc1ccc(Cl)cc1/C=C/c1ccc2cccc(O)c2n1	/	/	5.8	17.7	6.3	/	/
Cc1cc(C(=O)COC(=O)CCc2nc3ccccc3c(=O)[nH]2)c(C)n1CC1CCCO1 (stereo not drawn)	0.0	-2.1	/	/	/	-6.1	/
N=C1S/C(=C\c2ccco2)C(=O)N1c1nccs1	2.0	-2.9	5.4	6.7	8.4	19.3	/
COc1ccc(C(=O)SC2=NCCS2)cc1	0.4	-4.8	-6.5	0.9	11.6	5.5	/
O=C(COC(=O)c1ccc2ccccc2n1)NCc1ccccc1	1.4	-2.0	4.0	47.1*	-5.6	19.6	5.5
CCC1(CC)C(=O)NC(=S)N=C1N	/	/	-2.1	1.3	2.3	/	/
CCCS(=O)(=O)c1c(S(=O)(=O)CCC)c2c(C)cccn2c1C(=O)N/N=C/c1cc(O)cc(O)c1	3.0	-2.2	-2.1	26.6*	2.3	15.3	11.3
CC(C)Cn1c(N)c(C(=O)NCC2CCCO2)c2nc3ccccc3nc21 (stereo not drawn)	4.8	2.3	7.7	32.3*	12.2	13.1	14.2
O=C(Nc1ccc(O)cc1)C1CC=CCC1 (stereo not drawn)	0.8	1.8	12.6	27.4*	25.6	17.1	12.2
COc1ccc(NC(=O)C2C3C=CC(O3)C2C(=O)O)cc1 (stereo not drawn)	6.6	-1.2	4.0	12.3	0.4	1.7	/
COc1cc(C(=O)N/N=C/c2ccc3c(c2)c2ccccc2n3C)ccc1O	/	/	13.7	40.9*	-18.8	/	15.9
COc1ccc(C(=O)c2c(C(F)(F)F)oc3c2C(=O)c2ccccc2C3=O)cc1	4.0	0.6	10.3	26.8*	4.5	8.7	24.9
CC(C)CCNS(=O)(=O)c1ccc(-c2ccc(S(=O)(=O)NCCC(C)C)cc2)cc1	-1.1	-0.9	5.0	0.3	1.4	3.0	/
COc1ccccc1N1CCN(Cc2cc(=O)n3ccsc3n2)CC1	0.2	-2.3	4.0	-1.4	2.6	-3.6	/
COc1ccc2c3c(cccc13)N(C)N=C2C	8.8	16.6*	12.5	26.5*	15.9	23.4	24.7
NC(=O)c1ccsc1NC(=O)COC(=O)c1ccc([N+](=O)[O-])o1	-0.2	2.7	-1.2	5.7	-1.1	4.9	/
O=C(CSc1nnc2ccccn12)NC(=O)c1ccccc1Cl	/	/	3.2	1.6	3.8	8.3	/
COc1cccc(-c2csc(N3CCN(CC(=O)NNC(=O)c4ccc(Cl)cc4)CC3)n2)c1	2.2	1.8	2.0	-1.8	-1.7	-1.2	/
Cc1ccc(NC(=O)c2ccc(CSc3nnc(C)s3)cc2)cc1	3.7	-2.6	4.5	1.3	2.3	-2.0	/
CCCCn1c(N)c(N(CCC(C)C)C(=O)COC(=O)c2ccc([N+](=O)[O-])s2)c(=O)[nH]c1=O	/	/	13.1	29.6*	25.0	2.4	21.8
COCC(C)OC(=O)c1c(N)n(CC(C)C)c2nc3ccccc3nc12 (stereo not drawn)	5.2	-5.1	0.4	35.1*	-12.6	1.0	4.7
